Molecules are shown by their SMILES. Hit rate of the full screen: of about 39,000 compounds, about 3,300 (8.5%) were called active. This is one part of a sample in which actives are shown more often than they occur.

For the assay, the system named is HepG2. Description: cytotoxicity call (relative viability < 0.9). As to conditions: 10 µM.
With `CNCC(=O)c1ccc(O)c(O)c1`, the cytotoxicity call is “inactive”.

As for `Oc1ccccc1-c1ccccc1`, the cytotoxicity call was “inactive”.

In the case of `COc1ccc(C(=O)O[C@H]2CC[C@@]3(C)[C@@H]4CC[C@H]5[C@]6(O)C[C@H](O)[C@@]7(O)[C@@H](CN8C[C@@H](C)CC[C@H]8[C@@]7(C)O)[C@]6(O)C[C@@]53O[C@]24O)cc1OC`, the cytotoxicity call was “inactive”.

Turning to `Cn1cc(N2C[C@@H]3CNC[C@@H]3C2=O)cn1`, the cytotoxicity call was “inactive”.

As for `O=C(O)CC[N+](=O)[O-]`, the cytotoxicity call was “inactive”.

Consider `C[C@@H]1C(=O)NC[C@@H]2CN(CC3CC3)C[C@@H]21`, for which the cytotoxicity call was “inactive”.

Regarding `Clc1cc2c(cc1Cl)Oc1cc(Cl)c(Cl)cc1O2`, the cytotoxicity call was “inactive”.

Take `NC(=O)N1C[C@@H]2C[C@H]1CN2`: the cytotoxicity call was “inactive”.

For `NCCc1c[nH]c2ccccc12`, the cytotoxicity call is “inactive”.

For `O=C(O)[C@H]1N[C@H]2CC[C@@H]1C2`, the cytotoxicity call was “inactive”.

Consider `CN1CCCN(Cc2ccc(CN)cc2)CC1`, for which the cytotoxicity call was “inactive”.

For `CC(C)Oc1ccccc1CCN`, the cytotoxicity call is “inactive”.

For the molecule `O=C1NC(=S)NC(=O)C1CN1CCOCC1`, the cytotoxicity call was “inactive”.

As for `CCN(CC)C1CCCCC1`, the cytotoxicity call is “inactive”.

For the molecule `CN(C)C(=O)CN1C[C@H]2CON[C@@H]2C1`, the cytotoxicity call was “inactive”.

With `O=C1CO[C@H]2CNC[C@@H]2N1CC1CCCC1`, the cytotoxicity call is “inactive”.

For `CCCCC[C@H]1C(=O)O[C@H](C)[C@H](NC(=O)c2cccc(NC=O)c2O)C(=O)O[C@@H](C)[C@@H]1OC(=O)CC(C)C`, the cytotoxicity call was “active”.

Regarding `C[C@H]1CN([C@@H](C)CO)C(=O)c2c(c3ccccc3n2C)-c2ccccc2CO[C@H]1CN(C)C(=O)Oc1ccccc1`, the cytotoxicity call was “inactive”.

`CCC1CN2CCC1CC2C(O)c1ccnc2ccc(OC)cc12` (stereo not given): the cytotoxicity call was “active”.

For the molecule `CC(=O)O.Cc1cc2c(C(C)C)c(O)c(O)c(C=O)c2c(O)c1-c1c(C)cc2c(C(C)C)c(O)c(O)c(C=O)c2c1O`, the cytotoxicity call was “inactive”.

As to `CN(C)C(=O)Oc1ccc[n+](C)c1`, the cytotoxicity call is “inactive”.

Consider `CC1(C)CCNC1=O`, for which the cytotoxicity call is “inactive”.

Take `O=[N+]([O-])c1ccc([As](=O)(O)O)cc1` [listing 2 of 2 here]: the cytotoxicity call was “active”.

For `O=C(c1ccco1)N1[C@@H]2CC[C@H]1CNC2`, the cytotoxicity call is “inactive”.

Take `NC[C@@H](O)c1ccc(Br)cc1`: the cytotoxicity call was “inactive”.

As to `CCCCCCCCCCCCCC(=O)O[C@@H]1[C@@H](C)[C@@]2(O)[C@@H](C=C(CO)C[C@]3(O)C(=O)C(C)=C[C@@H]23)[C@@H]2C(C)(C)[C@]12OC(C)=O`, the cytotoxicity call was “active”.

For `O=C1CCCC2C3CCCN4CCCC(CN12)C34` (stereo not given), the cytotoxicity call was “inactive”.

As for `CC(=O)N[C@@H]1[C@H](O[C@@H]2O[C@H](C[C@@H](O)[C@H]3O[C@@H](n4ccc(=O)[nH]c4=O)[C@H](O)[C@@H]3O)[C@H](O)[C@H](O)[C@H]2NC(=O)/C=C/CCCCCCCCC(C)C)O[C@@H](CO)[C@H](O)[C@H]1O`, the cytotoxicity call was “active”.

On to `O=C1[O][SbH]23[O]C(=O)[C@H]([O]2)[C@H]2[O][SbH]4([O]C(=O)[C@H]([O]4)[C@H]1[O]3)[O]C2=O`, for which the cytotoxicity call is “active”.

Regarding `C[C@@H]1O[C@@H](O[C@@H]2C[C@@H](O)[C@]3(CO)[C@H]4[C@H](O)C[C@]5(C)[C@@H](C6=CC(=O)OC6)CC[C@]5(O)[C@@H]4CC[C@]3(O)C2)[C@H](O)[C@H](O)[C@H]1O`, the cytotoxicity call is “active”.

Regarding `CC12C(=O)OC(=O)C1(C)C1CCC2O1` (stereo not given), the cytotoxicity call is “active”.

Take `CCN1CCN(c2nc(=O)cc(C)[nH]2)CC1`: the cytotoxicity call is “inactive”.

On to `CCC(C)C(=O)OC1CC2(C)C(c3ccoc3)OC(=O)CC23OC2(C)OC34C(OC(C)=O)C3(O)C(OC(=O)C5(C)OC5C)C5(C)CC3(O)C(C)(C5CC(=O)OC)C14O2` (stereo not given), for which the cytotoxicity call was “inactive”.

For `C[C@@H]1CC[C@@]2(OC1)O[C@H]1[C@@H](O)[C@H]3[C@H]4CC[C@H]5C[C@H](O[C@@H]6O[C@H](CO)[C@H](O[C@@H]7O[C@H](CO)[C@@H](O)[C@H](O[C@@H]8OC[C@@H](O)[C@H](O)[C@H]8O)[C@H]7O[C@@H]7O[C@H](CO)[C@H](O)[C@H](O[C@@H]8O[C@H](CO)[C@@H](O)[C@H](O)[C@H]8O)[C@H]7O)[C@H](O)[C@H]6O)[C@H](O)C[C@]5(C)[C@@H]4CC[C@]3(C)[C@H]1[C@@H]2C`, the cytotoxicity call was “inactive”.

In the case of `Cc1noc(C)c1C(=O)N1C[C@@H]2CCN[C@@H]2C1`, the cytotoxicity call was “inactive”.

For the molecule `CN1CC(=O)N(c2cccnc2)C[C@]12CCNC2`, the cytotoxicity call is “inactive”.

On to `N#Cc1cccnc1N1CCNCC1`, for which the cytotoxicity call was “inactive”.

As to `CO[C@@H]1C=C[C@@H]2[C@H]1N2CCO` (stereo not given in full), the cytotoxicity call was “inactive”.

For the molecule `CN1CCc2cc3c(cc2[C@@H]1O)OCO3`, the cytotoxicity call is “inactive”.

`CN1CCN([C@@H](CN)c2ccc3c(c2)OCO3)CC1`: the cytotoxicity call was “inactive”.

With `C[C@]12CC[C@@H]3c4ccc(OC(=O)N(CCCl)CCCl)cc4CC[C@H]3[C@@H]1CC[C@@H]2OP(=O)(O)O`, the cytotoxicity call was “inactive”.

For the molecule `O=C1CC2OCC=C3CN4CCC56c7ccccc7N1C5C2C3CC46.O=S(=O)(O)O` (stereo not given), the cytotoxicity call was “active”.

`Oc1cc(Cl)ccc1Oc1ccc(Cl)cc1Cl` [listing 2 of 2 here]: the cytotoxicity call was “active”.

Regarding `Cc1ccc(C=C2C(=O)NC(=O)NC2=O)cc1`, the cytotoxicity call was “inactive”.

In the case of `C#CCO[C@H]1CN2CCC1CC2`, the cytotoxicity call is “inactive”.

Regarding `CCN1C[C@]2(COC)CC[C@@H](OC)[C@@]34[C@@H]2[C@@H](OC)[C@@H]([C@@H]13)[C@]1(OC(C)=O)C[C@@H](OC)[C@@]2(O)C[C@H]4[C@@H]1[C@H]2OC(=O)c1ccc(OC)cc1`, the cytotoxicity call is “inactive”.

Consider `C[C@H](CO)N1C[C@H](C)[C@@H](CN(C)C(=O)Oc2cccc3ccccc23)OCc2cnnn2CCCC1=O`, for which the cytotoxicity call is “inactive”.

Consider `C[C@@H](N)Cc1ccc(O)cc1`, for which the cytotoxicity call is “inactive”.

For `CC1CCC2(NC1)OC1CC3C4CCC5CC(O)CCC5(C)C4CCC3(C)C1C2C.Cl` (stereo not given), the cytotoxicity call is “inactive”.

Regarding `O=C(O)c1ccc(=O)[nH]c1`, the cytotoxicity call is “inactive”.

For the molecule `C[C@@]12NC(=O)CN1CCc1ccccc12`, the cytotoxicity call was “inactive”.

Take `CC12CCC3C(CCC45OC4C(O)=C(C#N)CC35C)C1CCC2O` (stereo not given): the cytotoxicity call is “inactive”.

Regarding `CCN(CC)C(=O)C1=NO[C@]2(CCNC2)C1`, the cytotoxicity call is “inactive”.

On to `Cc1ccc(OC(=O)N(C)C[C@H]2OCc3ccccc3-c3c(n(C)c4ccccc34)C(=O)N([C@@H](C)CO)C[C@H]2C)cc1`, for which the cytotoxicity call was “inactive”.

Consider `CCNC1(c2cccs2)CCCCC1=O.Cl` (stereo not given), for which the cytotoxicity call was “inactive”.

As to `CCC(C)C1OC2(C=CC1C)CC1CC(CC=C(C)C(OC3CC(OC)C(OC4CC(OC)C(O)C(C)O4)C(C)O3)C(C)C=CC=C3COC4C(O)C(C)=CC(C(=O)O1)C34O)O2` (stereo not given) [ABAMECTIN (avermectin B1a shown) ], the cytotoxicity call was “active”.

Regarding `CNC(=O)CN1CCOCC12CCN(c1cc(OC)ncn1)CC2`, the cytotoxicity call is “inactive”.

Turning to `CC(=O)c1c(O)c(C)c(O)c(Cc2c(O)c3c(c(C(=O)/C=C/c4ccccc4)c2O)OC(C)(C)C=C3)c1O`, the cytotoxicity call is “inactive”.

Turning to `COc1cc(C(=O)O)cc(OC)c1OC`, the cytotoxicity call was “inactive”.

With `CN(C)[C@@H](CN)c1cn(C)c2ccccc12`, the cytotoxicity call was “inactive”.

For the molecule `CC(=O)Oc1ccc(C=Cc2cc(OC(C)=O)cc(OC(C)=O)c2)cc1`, the cytotoxicity call was “inactive”.

Regarding `CCCCCCCCCCCCCCCC[n+]1ccccc1`, the cytotoxicity call was “active”.

Consider `O=c1[nH]c2ccccc2n1C1CCN(Cc2ccc(-c3nc4cc5[nH]cnc5cc4nc3-c3ccccc3)cc2)CC1`, for which the cytotoxicity call was “active”.

For `O[C@H]1[C@H](O)[C@@H](O)CN2CC[C@H](O)[C@H]12`, the cytotoxicity call was “inactive”.

In the case of `N[C@@H](C(=O)O)c1nn[nH]n1`, the cytotoxicity call was “inactive”.

As to `CC12CCC(=O)C=C1C=CC1C2CCC2(C)C1CCC2(O)CCC(=O)[O-].[K+]` (stereo not given), the cytotoxicity call is “inactive”.

With `Oc1cc(Cl)ccc1Oc1ccc(Cl)cc1Cl` [listing 1 of 2 here], the cytotoxicity call was “inactive”.

Consider `O=C(O)CF.[NaH]`, for which the cytotoxicity call was “inactive”.

As to `C=CCN=C=S`, the cytotoxicity call was “active”.

Turning to `c1ccc2sc(C3(N4CCCC4)CCCCC3)cc2c1`, the cytotoxicity call was “inactive”.

`COc1ccc(OC(=O)N(C)C[C@H]2OCc3ccccc3-c3c(n(C)c4ccccc34)C(=O)N([C@H](C)CO)C[C@H]2C)cc1`: the cytotoxicity call is “inactive”.

`S=C=Nc1cccc(C2(N3CCCCC3)CCCCC2)c1`: the cytotoxicity call is “active”.

Take `CC=C(C)C(=O)OC1CC(OC(C)=O)C2(C(=O)OC)COC3C2C12COC(O)(C(=O)OC)C2C(C)(C12OC1(C)C1CC2OC2OC=CC21O)C3O` (stereo not given): the cytotoxicity call was “inactive”.

For the molecule `Cc1ccc2cc3c(ccc4ccccc43)c3c2c1CC3`, the cytotoxicity call is “active”.

With `CC(=O)Nc1ccc(Cl)cc1C`, the cytotoxicity call is “inactive”.

On to `CC(C)=CCCC1(C)C=Cc2c(O)c3c(c(CC=C(C)C)c2O1)OC12C(=CC4CC1C(C)(C)OC2(CC=C(C)C(=O)O)C4=O)C3=O` (stereo not given), for which the cytotoxicity call is “active”.

Turning to `C1CCC(NC2CCCCC2)CC1`, the cytotoxicity call was “inactive”.

For the molecule `O=[N+]([O-])c1ccc([As](=O)(O)O)cc1` [listing 1 of 2 here], the cytotoxicity call is “inactive”.

For the molecule `N#CCCN.O=C(O)C=CC(=O)O`, the cytotoxicity call is “inactive”.

With `NCC(=O)Nc1ccc(Br)cc1C(=O)c1ccccc1`, the cytotoxicity call is “inactive”.

Take `O=c1[n-]c(=O)n(Cl)c(=O)n1Cl.[Na+]`: the cytotoxicity call was “inactive”.

With `C1CN2CN3CCN(CN1C3)C2`, the cytotoxicity call is “inactive”.

As to `Cc1cccc(Cc2cnc[nH]2)c1C`, the cytotoxicity call was “inactive”.

Regarding `O=C1C=C2C(=CCOC2O)O1` (stereo not given), the cytotoxicity call is “active”.

`CC(C)[N+](C)(CCC(C(N)=O)(c1ccccc1)c1ccccc1)C(C)C.[I-]`: the cytotoxicity call was “inactive”.

As for `O=C1C[C@@H](c2ccc(O)cc2)CN1`, the cytotoxicity call was “inactive”.

Consider `CC1CCC2(NC1)OC1CC3C4CC=C5CC(O)CCC5(C)C4CCC3(C)C1C2C` (stereo not given), for which the cytotoxicity call is “inactive”.

On to `O=C(NC[C@H]1CC[C@@H]2NC[C@@H]2O1)C1CCCC1`, for which the cytotoxicity call was “inactive”.

As for `COC(N)=O`, the cytotoxicity call is “inactive”.

`CC(C)N(CCC(C(N)=O)(c1ccccc1)c1ccccn1)C(C)C.O=P(O)(O)O` (stereo not given): the cytotoxicity call is “inactive”.

Values taken from the antibiotic and cytotoxicity screens of Wong et al. (2023).
